Measurements reported in PubChem BioAssay AID493200 (National Center for Advancing Translational Sciences (NCATS), 2011).
Records with an inconclusive call do not appear. Calls of active or inactive are those of the source. Calls come from the whole dose curve; as a rule, active = well fitted activation curve with a large enough effect; inconclusive = small, poorly fitted or top-dose-only effect; inactive = no such curve, though single readings can be large or run the other way.

assay: qHTS Assay for Rab9 Promoter Activators: Initial hit validation from the primary screen; settings: Huh7 Rab9 promoter luciferase reporter, 24 h; series mostly up to 46.1 µM; activation: at the top concentration; for activation: % of control where 0% means no effect
Method in brief: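 Luciferase signal, read 10 min after Amplite reagent, reports Rab9 promoter activation. Compounds in DMSO were applied for 24 h at 37C to Rab9-luciferase Huh7 cells, pre-incubated 2 h in reduced-serum medium with 10% FBS.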
Potency is the fitted concentration of half-maximal effect.

Potency, active:
CC(C)(C)NC(=S)NNC(=O)c1ccc2ncccc2c1 1.77 µM
Cc1ccc(N(O)C(=O)NCCCCNC(=O)N(O)c2ccc(C)cc2)cc1 15.8 µM
N#C/C(=C\c1ccc[nH]1)C(=O)Nc1ccccc1Cl 3.53 µM
Cc1ccc(CNC(=O)Nc2ccc(C)cc2)cc1 19.9 µM
CCC(=O)Nc1cc(-c2cc3ccccc3oc2=O)ccc1OC 0.791 µM
Cc1nc(-c2ccccn2)sc1C(=O)Nc1ccc(F)cc1F 9.96 µM
CC(C)(C)C(=O)N/C(N)=N/c1nc2ccccc2o1 0.628 µM
COC(=O)CSc1nc2cc3c(cc2cc1C#N)OCO3 0.353 µM
Cc1nnc2n(c1=O)N=C(c1ccc(Cl)cc1)CS2 0.888 µM
Cc1ccc(N=Cc2sc(O)c3ccccc23)c(C)c1 2.23 µM
O=C(Nc1nc2ccc(F)cc2s1)c1ccc(N2CCCC2=O)cc1 0.199 µM
O=C(CSc1nnc(-c2ccccn2)o1)Nc1ccccc1Cl 0.888 µM

activation, inactive:
Cc1ccc2nc(Nc3ccc(Cl)cc3)c3nncn3c2c1 -3.26%
O=C(C1COc2ccccc2O1)N1CCN(S(=O)(=O)c2ccccc2)CC1 (stereo not given) -3.72%
C=CCc1ccc(OCCOCCNCCOC)c(OC)c1 -10.5%
O=C(CCNC(=O)c1ccc(Br)o1)NCc1ccc(Cl)cc1 0.0639%
CCOC(=O)c1ccccc1NC(=O)CSc1nnc(Cc2cccn2C)n1-c1ccc(F)cc1 -11.2%
CCOC(=O)c1cc2sccc2n1CC(=O)N1CCCc2ccccc21 -13.2%
OCCC1CN(Cc2nc3ccccc3s2)CCN1C1CCCC1 (stereo not given) -5.07%
Cc1ccc(NC(=O)c2cccc(N3C(=O)CCC3=O)c2)nc1 9.67%
NCCOc1ccccc1-c1ccccc1 -3.52%
CC(=O)c1cccc(NC(=O)N2CCOCC2)c1 2.76%
Brc1ccccc1-c1nnc(CSc2nnc3sc4ccccc4n23)o1 11.5%
CCOc1cc(C2C(C#N)=C(N)Oc3n[nH]c(C)c32)ccc1OCCN1CCOCC1 (stereo not given) 0.655%
C=CCn1c(C)nnc1SCC(=O)Nc1nccs1 1.83%
O=C(NCCc1c[nH]c2ccccc12)C(=O)NCC(c1ccco1)N1CCN(c2ccccc2F)CC1 (stereo not given) -1.77%
CCN(C(=O)COC(=O)c1ccc(C=O)cc1)c1c(N)n(Cc2ccccc2)c(=O)[nH]c1=O -4.81%
COc1ccc(/C=C\C(=O)c2c(O)ccc3c(C)cc(=O)oc23)cc1OC -38.2%
O=C(O)CSc1nnc(-c2ccncc2)n1CCc1ccccc1 6.2%
CC(Sc1ncnc2c1cnn2-c1ccccc1)C(=O)Nc1ccc(N2CCOCC2)cc1 (stereo not given) 8.63%
O=C(CN1C(=O)COc2ccc(Cl)cc21)NCC1CCCO1 (stereo not given) -7.34%
Cc1ccccc1NC(=O)Cc1nc(COC(=O)CC(C)c2ccccc2)cs1 (stereo not given) -3%
COc1ccc(NC(=O)CN(C)C(=O)c2ccc(=O)[nH]c2)cc1 1.74%
COC(=O)c1cn(NC(=O)C2CCCCC2)c(=O)c2ccccc12 -5.53%
Cc1cccc(N2CCN(C(=S)c3ccccc3)CC2)c1 18.2%
